# Measurements: PubChem BioAssay (NCATS)
# Unmarked numbers belong to inactive results. Records with an inconclusive call do not appear. Entries that show only a call come without a potency. Active and inactive are the calls of the source. Unless noted, the call rests on the fitted dose curve; in most records, active means well fitted curve in the direction sought with a large enough effect; inconclusive means small, poorly fitted or top-dose-only effect, or another doubt; inactive means no such curve, though single readings can be large; an effect the other way counts as inactive or inconclusive.
# Experiments:
# [1] = AP1 Signaling Pathway (AID 357; active means well fitted curve in either direction with a large enough effect, not every such curve was filed as active;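 further: ME-180 reporter cells stimulated with EGF at its EC50 level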); details: ME-180 AP-1-bla reporter, EGF-induced, beta-lactamase ratio, 5 h; at 7.69 µM (top of the series) unless noted
# How it was run: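 AP-1-bla ME-180 cells, Opti-MEM + 0.5% dialyzed FBS, plated overnight 37 °C. Cpd titration + EC50 EGF, 5 h 37 °C. CCF4 2.5 h RT; ex 405, em 460/530 ratio → %activity, AC50.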
# [2] = molecular target: Cytochrome P450 1A2 (Homo sapiens) (UniProt P05177); assay: p450-cyp1a2 (AID 410; calls by dose curve; further: potency means the concentration at half of the fitted maximal effect)
# How it was run: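 20nM CYP1A2, 100uM Luciferin-ME (=Km), 100mM KPO4; cpd 10 min RT; +NADPH regen, 60 min RT; stop/detect 20 min; luminescence. Normalized to furafylline 57 uM = full inhibition.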
# [3] = NFAT Signaling Pathway (AID 444; active means well fitted curve in either direction with a large enough effect, not every such curve was filed as active;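 further: carbachol stimulus at about its EC50 of 1 µM final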); details: Jurkat NFAT-bla M1, carbachol, beta-lactamase ratio, 5 h; at 7.69 µM (top of the series) unless noted
# How it was run: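 Jurkat cells carrying an NFAT-driven β-lactamase reporter and co-transfected muscarinic M1 receptor were treated with compound plus carbachol (1 uM final, an EC50 level) for 5 h at 37 °C. CCF4 loading followed for 1 h at RT; 460/530 nm ratio gave %activity.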
# [4] = Stat Signaling Pathway (AID 446; active means well fitted curve in either direction with a large enough effect, not every such curve was filed as active;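 further: ME-180 cervical cancer cells given 40 pM IL-6 alongside compound; SIE-controlled beta-lactamase reporter measured as 460/530 nm FRET emission ratio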); details: ME-180 (cervical carcinoma) SIE beta-lactamase reporter, IL-6 stimulated, 5 h; at 7.69 µM (top of the series) unless noted
# How it was run: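 Compound effects on IL-6-induced STAT reporter activity were measured in ME-180 cells. After overnight culture, cells were co-treated with 40 pM IL-6 for 5 hrs before beta-lactamase substrate loading at room temperature.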
# [5] = molecular target: Mitogen-activated protein kinase 10 (Mus musculus) (UniProt Q61831); assay: JNK3 AlphaScreen Assay (AID 530; active means well fitted curve in either direction with a large enough effect, not every such curve was filed as active;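 further: kinase came from lysate of stimulated human HepG2 cells; signal reports phosphorylation of biotinylated GST-cJun 1-79 at Ser73 with 10 µM ATP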)
# How it was run: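 Biotinylated GST-cJun(1-79) served as substrate for JNK3 in HepG2 lysates stimulated with IL-1beta and TNF-alpha. ATP was 10 uM final, pH 7.6. Ser73 phosphorylation was quantified by AlphaScreen (680 nm excitation).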
# [6] = molecular target: 3',5'-cyclic-AMP phosphodiesterase 4B (Homo sapiens) (UniProt Q07343); assay: qHTS Assay for Inhibitors of PDE-IV (AID 607; active means well fitted activation curve with a large enough effect in the main read-out, with a control signal flat, not every such curve was filed as active)
# How it was run: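 ACTOne HEK293 cells carry a modified cAMP-gated CNG channel and express endogenous PDE4; plated 1000 cells/well, compounds up to 22.9 uM final. Membrane-potential dye fluorescence (ex 535/em 590) was read; parental cells received 10 uM forskolin + 100 uM RO 20-1724.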
# [7] = molecular target: Cytochrome P450 2D6 (Homo sapiens) (UniProt P10635); assay: qHTS Assay for Inhibitors and Substrates of Cytochrome P450 2D6 (AID 891); further: nearly all actives have a fitted effect of over 60% in size; further: potency means the concentration at half of the fitted maximal effect;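 on activity change, negative = inhibition: luciferin methyl ether substrate demethylated by CYP2D6 with NADPH regeneration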
# How it was run: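 Luminescent read-out of luciferin formed by 5 nM human CYP2D6 demethylating 30 uM Luciferin-ME EGE (Km level) over 60 min at room temperature after NADPH regeneration addition. Data normalized to full inhibition by 1.43 uM quinidine.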
# [8] = molecular target: Cytochrome P450 2C19 (Homo sapiens) (UniProt P33261); assay: qHTS Assay for Inhibitors and Substrates of Cytochrome P450 2C19 (AID 899); further: nearly all actives have a fitted effect of over 60% in size
# How it was run: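 In 50mM KPO4, the reaction held 5nM enzyme and KM-level (10uM) Luciferin-H EGE; it ran 60 min at 37C after NADPH regeneration and a 10 min compound preincubation. Luminescence values were scaled to 57uM ketoconazole as complete inhibition.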
# [9] = molecular target: Glucocorticoid receptor (Homo sapiens) (UniProt P04150); assay: GR-GFP Redistribution (AID 450;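 active means compounds whose dose series gives a full or clear partial fitted curve of increased nuclear translocation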; further: potency means the concentration at half of the fitted maximal effect); details: U2OS GR-GFP nuclear translocation, laser cytometry, 2 h
# [10] = molecular target: Glucocorticoid receptor (Homo sapiens) (UniProt P04150); assay: GR-EFC Redistribution (AID 451; calls by dose curve; further: potency means the concentration at half of the fitted maximal effect); details: CHO-K1 GR-EFC translocation, beta-gal luminescence, 2 h
# How it was run: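 CHO-K1 cells stably expressing nuclear-localized β-gal enzyme acceptor and GR fused C-terminally to the enzyme donor fragment; ligand-driven nuclear translocation restores β-gal by complementation. Compounds titrated up to 46 uM final, 2 h at 37 °C; luminescence read.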
# [11] = molecular target: Guanine nucleotide-binding protein G(i) subunit alpha-1 (Homo sapiens) (UniProt P63096); assay: qHTS Assay for Inhibitors of RGS12 GoLoco Motif Activity (Green Fluorophore) (AID 879);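 further: negative values mean loss of peptide binding seen as reduced polarization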
# How it was run: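 A drop in FITC polarization marked displacement of the FITC-tagged RGS12 GoLoco peptide (10 nM) from Gαi1 (50 nM). Compounds were incubated 10 min at room temperature in Tris pH 7.5 buffer containing 150 mM NaCl, 0.1 mM GDP and 0.05% NP40; unlabeled peptide titration served as control.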
# [12] = molecular target: Cytochrome P450 3A4 (Homo sapiens) (UniProt P08684); assay: qHTS Assay for Inhibitors and Substrates of Cytochrome P450 3A4 (AID 884); further: potency means the concentration at half of the fitted maximal effect; nearly all actives have a fitted effect of over 50% in size
# How it was run: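 Luminescent readout of luciferin produced by CYP3A4 (20 nM) dealkylation of Luciferin-PPXE, 25 uM (its KM). NADPH-driven reaction ran 60 min at RT after 10 min compound preincubation; data scaled to 57 uM ketoconazole as 100% inhibition.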
# [13] = qHTS Assay for Identification of Small Molecule Antagonists for NFkB Signaling Pathway (AID 895; active means well fitted inhibition curve with a large enough effect in the signal ratio, with a control signal flat, not every such curve was filed as active; the % refers to the signal ratio)
# How it was run: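 NFkB-bla ME-180 cervical carcinoma cells with beta-lactamase reporter under NFkB response element; compounds added, then TNF alpha at 10 pM final (EC50), 5 h at 37 C. LiveBLAzer substrate 2 h, room temperature; emission 460/530 nm at 405 nm excitation.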
# [14] = qHTS Assay for Identification of Small Molecule Antagonists for Thrombopoietin (TPO) Signaling Pathway (AID 918); details: TPO-dependent cell signaling reporter, antagonist mode; further: potency means the concentration at half of the fitted maximal effect; nearly all actives have a fitted effect of over 60% in size
# How it was run: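 Luminescence read-out: GPIIb-promoter luciferase in Ba/F3 cells carrying human TPO receptor. Compounds added with 26 pM TPO (EC50), 24 hrs, 37 C, 5% CO2; cells deprived of IL-3 overnight beforehand. Inhibition of signal scored.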
# [15] = molecular target: Muscarinic acetylcholine receptor M1 (Rattus norvegicus) (UniProt P08482); assay: qHTS Assay for Antagonists of Acetylcholine Muscarinic M1 Receptor: Measurement of IP-One Response (AID 944); further: nearly all actives have a fitted effect of over 75% in size
# How it was run: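 Read-out: HTRF competition between d2-IP1 and Eu-cryptate anti-IP1 antibody, emission 620 and 665 nm. Stimulus was carbachol, EC80 (200 nM), for 30 min in M1-CHO cells (rat receptor), after 10 min compound pre-treatment.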
# [16] = molecular target: Pyruvate kinase (Leishmania mexicana) (UniProt Q27686); assay: qHTS Validation Assay for Inhibitors of Leishmania Mexicana Pyruvate Kinase (AID 945)
# How it was run: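 Eight-point qHTS titrations in triplicate, data normalized to DMSO neutral control. Reaction: 0.2 nM LmPYK E451W mutant, 0.5 mM PEP, 0.1 mM ADP, 7 mM MgCl2, pH 7.2, one hour at room temperature; luminescent ATP detection.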
# [17] = molecular target: Pyruvate kinase PKM (Homo sapiens) (UniProt P14618); assay: qHTS Assay for Activators of Human Muscle Pyruvate Kinase (AID 954; active means well fitted curve in the direction sought with a large enough effect, not every such curve was filed as active)
# How it was run: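 A coupled luminescent readout tracked ATP made from ADP by purified PKM2. Final conditions included 0.1 nM enzyme, PEP and ADP at 0.5 and 0.1 mM, pH 7.2 imidazole buffer with BSA, and a one-hour room-temperature reaction.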
# [18] = molecular target: Alpha-galactosidase A (Homo sapiens) (UniProt P06280); assay: Counterscreen for Glucocerebrosidase Inhibitors: qHTS Assay for Human alpha-Galactosidase at pH 4.5 (AID 992)
# How it was run: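 Citrate buffer pH 4.5, Tween-20 0.005%. Enzyme 2 nM, substrate 80 uM, 20 min RT. Stop pH 10. Fluorescence Ex 365/Em 440. AC50 by Hill fit.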
# [19] = molecular target: alpha-glucosidase (Oryza sativa, rice) (UniProt Q653V4); assay: Counterscreen for Glucocerebrosidase Inhibitors: qHTS Assay for Rice alpha-Glucosidase at pH 5.0 (AID 997)
# How it was run: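 Endpoint fluorogenic assay at pH 5.0: compounds (0.7 nM to 77 uM) titrated against 4 nM rice enzyme and 400 uM 4-MU-alpha-glucoside for 20 min at room temperature; NaOH/glycine stop, read ex 365/em 440 nm, Hill-fitted AC50.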
# [20] = molecular target: Cytochrome P450 2C9 (Homo sapiens) (UniProt P11712); assay: qHTS Assay for Inhibitors and Substrates of Cytochrome P450 2C9 (AID 883); further: nearly all actives have a fitted effect of over 60% in size
# How it was run: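 CYP2C9 deoxyluciferin hydroxylation, 37C, 60 min with NADPH regeneration; 10nM enzyme, 100uM Luciferin-H (KM). Glo detection reagent stopped reaction; luminescence normalized to sulphaphenazole (57uM) full inhibition.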
# [21] = molecular target: Cytochrome P450 3A4 (Homo sapiens) (UniProt P08684); assay: qHTS Assay for Activators of Cytochrome P450 3A4 (AID 885); further: nearly all actives have a fitted effect of over 65% in size
# How it was run: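 CYP3A4 activity: Luciferin-PPXE O-dealkylation, 25uM substrate, 200mM KPO4, RT throughout. Read-out is luciferase luminescence; higher values reflect activation.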
# [22] = qHTS Assay for Identification of Small Molecule Agonists for Thrombopoietin (TPO) Signaling Pathway (AID 917)
# How it was run: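 Quantitative HTS for pathway activators: compounds were pin-transferred onto IL-3-starved Ba/F3 cells expressing human TPO receptor, TPO was added at its EC50 (26 pM final), and after 24 hrs at 37 C reporter luciferase was measured.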
# [23] = molecular target: Muscarinic acetylcholine receptor M1 (Rattus norvegicus) (UniProt P08482); assay: qHTS Assay for Antagonists of Acetylcholine Muscarinic M1 Receptor: Kinetic Measurement of Intracellular Calcium Response (AID 943); further: nearly all actives have a fitted effect of over 75% in size; further: potency means the concentration at half of the fitted maximal effect;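 on activity change, negative = inhibition: Fluo-4 calcium signal as peak divided by basal fluorescence over 4 min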
# How it was run: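 Read-out: peak over basal Fluo-4 fluorescence, kinetic at 1 Hz for 4 min after EC80 carbachol (100 nM final). Rat M1-CHO cells, dye loaded 1 h at 37C, compound added 10 min before agonist.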
# Chain of Cytochrome P450 1A2 (Homo sapiens) (P05177 whole entry, looked up): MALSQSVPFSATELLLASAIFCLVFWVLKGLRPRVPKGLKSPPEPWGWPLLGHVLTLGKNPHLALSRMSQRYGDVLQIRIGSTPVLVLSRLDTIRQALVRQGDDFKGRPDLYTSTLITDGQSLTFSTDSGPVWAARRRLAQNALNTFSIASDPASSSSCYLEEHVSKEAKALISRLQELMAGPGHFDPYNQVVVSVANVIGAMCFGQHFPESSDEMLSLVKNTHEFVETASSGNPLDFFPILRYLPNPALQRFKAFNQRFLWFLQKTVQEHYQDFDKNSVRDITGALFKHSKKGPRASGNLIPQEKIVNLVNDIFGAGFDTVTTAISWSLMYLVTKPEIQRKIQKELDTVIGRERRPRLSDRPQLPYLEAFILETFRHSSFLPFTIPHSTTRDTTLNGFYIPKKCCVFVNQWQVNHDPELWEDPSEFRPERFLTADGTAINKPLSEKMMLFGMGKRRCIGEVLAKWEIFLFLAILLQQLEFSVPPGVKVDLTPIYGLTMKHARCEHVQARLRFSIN
# Chain of 3',5'-cyclic-AMP phosphodiesterase 4B (Homo sapiens) (Q07343 whole entry, looked up): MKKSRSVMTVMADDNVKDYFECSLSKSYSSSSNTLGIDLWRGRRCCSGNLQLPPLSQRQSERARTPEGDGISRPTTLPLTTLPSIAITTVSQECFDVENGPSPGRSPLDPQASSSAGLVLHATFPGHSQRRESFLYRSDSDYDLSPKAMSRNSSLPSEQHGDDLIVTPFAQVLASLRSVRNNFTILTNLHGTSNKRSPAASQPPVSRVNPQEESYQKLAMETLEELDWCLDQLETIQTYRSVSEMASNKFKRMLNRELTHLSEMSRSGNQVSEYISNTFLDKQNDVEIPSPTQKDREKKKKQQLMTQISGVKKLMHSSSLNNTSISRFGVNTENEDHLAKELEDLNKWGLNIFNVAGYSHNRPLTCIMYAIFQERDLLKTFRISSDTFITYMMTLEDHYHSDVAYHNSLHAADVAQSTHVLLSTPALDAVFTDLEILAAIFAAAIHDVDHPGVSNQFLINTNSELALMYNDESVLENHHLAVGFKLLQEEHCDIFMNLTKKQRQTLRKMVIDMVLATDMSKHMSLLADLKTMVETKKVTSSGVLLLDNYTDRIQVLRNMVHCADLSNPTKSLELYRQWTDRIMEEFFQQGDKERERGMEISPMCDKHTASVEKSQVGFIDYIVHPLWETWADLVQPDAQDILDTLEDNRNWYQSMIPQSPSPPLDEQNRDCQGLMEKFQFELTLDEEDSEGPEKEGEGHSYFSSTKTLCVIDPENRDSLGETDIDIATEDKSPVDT
# Chain of Glucocorticoid receptor (Homo sapiens) (P04150 whole entry, looked up, the tested form may be a part): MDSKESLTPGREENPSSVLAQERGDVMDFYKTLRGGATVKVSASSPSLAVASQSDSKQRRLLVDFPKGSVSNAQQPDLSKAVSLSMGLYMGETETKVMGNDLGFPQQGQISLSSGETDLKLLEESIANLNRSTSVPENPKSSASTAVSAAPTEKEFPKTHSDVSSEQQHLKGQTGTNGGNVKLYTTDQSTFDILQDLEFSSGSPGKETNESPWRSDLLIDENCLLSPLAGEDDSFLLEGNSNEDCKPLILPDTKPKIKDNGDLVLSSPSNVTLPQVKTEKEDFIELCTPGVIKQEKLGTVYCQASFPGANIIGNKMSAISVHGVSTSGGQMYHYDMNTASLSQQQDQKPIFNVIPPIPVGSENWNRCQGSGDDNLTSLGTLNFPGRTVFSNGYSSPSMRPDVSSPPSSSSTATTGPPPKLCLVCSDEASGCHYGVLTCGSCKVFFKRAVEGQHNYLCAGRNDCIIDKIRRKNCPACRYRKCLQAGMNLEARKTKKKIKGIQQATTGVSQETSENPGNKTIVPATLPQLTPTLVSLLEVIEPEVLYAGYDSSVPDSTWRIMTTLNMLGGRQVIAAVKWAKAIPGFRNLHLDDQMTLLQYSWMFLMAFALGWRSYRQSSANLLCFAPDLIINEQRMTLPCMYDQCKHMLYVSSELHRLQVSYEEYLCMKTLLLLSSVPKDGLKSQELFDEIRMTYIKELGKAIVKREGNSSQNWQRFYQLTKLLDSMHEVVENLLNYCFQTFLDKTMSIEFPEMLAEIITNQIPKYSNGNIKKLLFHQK
# Chain of Alpha-galactosidase A (Homo sapiens) (P06280 whole entry, looked up): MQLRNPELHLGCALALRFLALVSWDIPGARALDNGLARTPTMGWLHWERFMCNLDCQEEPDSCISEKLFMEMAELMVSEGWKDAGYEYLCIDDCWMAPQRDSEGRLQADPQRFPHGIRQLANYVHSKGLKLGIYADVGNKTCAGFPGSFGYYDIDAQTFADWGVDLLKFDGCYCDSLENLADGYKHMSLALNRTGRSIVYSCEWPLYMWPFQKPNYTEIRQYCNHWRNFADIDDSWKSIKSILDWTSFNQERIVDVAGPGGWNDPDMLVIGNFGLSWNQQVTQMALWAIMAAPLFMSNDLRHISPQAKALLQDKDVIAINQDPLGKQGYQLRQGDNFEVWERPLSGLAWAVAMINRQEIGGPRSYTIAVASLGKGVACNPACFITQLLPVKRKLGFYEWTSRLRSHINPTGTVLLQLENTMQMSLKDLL
# Chain of Muscarinic acetylcholine receptor M1 (Rattus norvegicus) (P08482 whole entry, looked up): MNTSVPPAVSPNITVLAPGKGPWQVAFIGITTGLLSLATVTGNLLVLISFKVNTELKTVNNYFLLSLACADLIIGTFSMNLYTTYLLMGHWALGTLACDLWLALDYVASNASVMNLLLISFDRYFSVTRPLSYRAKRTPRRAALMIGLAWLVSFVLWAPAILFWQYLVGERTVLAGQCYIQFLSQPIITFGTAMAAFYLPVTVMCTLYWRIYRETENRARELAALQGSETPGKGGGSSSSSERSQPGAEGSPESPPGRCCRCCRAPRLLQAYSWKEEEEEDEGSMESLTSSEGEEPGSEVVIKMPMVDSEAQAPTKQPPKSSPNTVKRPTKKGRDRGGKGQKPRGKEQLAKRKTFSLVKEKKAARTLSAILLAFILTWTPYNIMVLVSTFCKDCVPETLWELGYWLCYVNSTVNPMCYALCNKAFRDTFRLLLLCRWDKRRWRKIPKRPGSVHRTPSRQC
# Chain of Pyruvate kinase (Leishmania mexicana) (Q27686 2-499 E452W): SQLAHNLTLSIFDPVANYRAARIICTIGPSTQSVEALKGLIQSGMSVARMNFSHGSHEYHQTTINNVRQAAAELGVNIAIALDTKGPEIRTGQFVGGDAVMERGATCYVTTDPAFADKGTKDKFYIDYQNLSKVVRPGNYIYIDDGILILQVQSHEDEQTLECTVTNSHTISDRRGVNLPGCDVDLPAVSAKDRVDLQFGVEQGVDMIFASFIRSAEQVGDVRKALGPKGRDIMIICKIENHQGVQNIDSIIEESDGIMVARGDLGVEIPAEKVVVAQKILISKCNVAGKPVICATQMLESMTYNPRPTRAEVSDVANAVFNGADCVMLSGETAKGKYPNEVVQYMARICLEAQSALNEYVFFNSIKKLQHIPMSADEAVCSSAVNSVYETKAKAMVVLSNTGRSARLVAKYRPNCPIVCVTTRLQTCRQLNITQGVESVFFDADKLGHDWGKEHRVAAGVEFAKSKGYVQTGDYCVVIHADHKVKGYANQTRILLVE
# Chain of Cytochrome P450 3A4 (Homo sapiens) (P08684 whole entry, looked up): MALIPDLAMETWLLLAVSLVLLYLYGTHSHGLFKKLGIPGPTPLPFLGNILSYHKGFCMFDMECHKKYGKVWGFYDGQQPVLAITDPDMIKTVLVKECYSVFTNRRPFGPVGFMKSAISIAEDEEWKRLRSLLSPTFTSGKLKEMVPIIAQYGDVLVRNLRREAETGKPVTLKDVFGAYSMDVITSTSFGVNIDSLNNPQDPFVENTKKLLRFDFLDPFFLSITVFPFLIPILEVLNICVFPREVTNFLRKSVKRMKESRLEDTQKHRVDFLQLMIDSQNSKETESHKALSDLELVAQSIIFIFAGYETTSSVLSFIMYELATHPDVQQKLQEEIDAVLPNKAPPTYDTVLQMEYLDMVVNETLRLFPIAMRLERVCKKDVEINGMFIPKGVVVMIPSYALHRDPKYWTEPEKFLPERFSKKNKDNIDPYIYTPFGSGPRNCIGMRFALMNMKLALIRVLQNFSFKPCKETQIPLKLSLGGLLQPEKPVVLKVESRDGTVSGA
# Chain of Pyruvate kinase PKM (Homo sapiens) (P14618 whole entry, looked up): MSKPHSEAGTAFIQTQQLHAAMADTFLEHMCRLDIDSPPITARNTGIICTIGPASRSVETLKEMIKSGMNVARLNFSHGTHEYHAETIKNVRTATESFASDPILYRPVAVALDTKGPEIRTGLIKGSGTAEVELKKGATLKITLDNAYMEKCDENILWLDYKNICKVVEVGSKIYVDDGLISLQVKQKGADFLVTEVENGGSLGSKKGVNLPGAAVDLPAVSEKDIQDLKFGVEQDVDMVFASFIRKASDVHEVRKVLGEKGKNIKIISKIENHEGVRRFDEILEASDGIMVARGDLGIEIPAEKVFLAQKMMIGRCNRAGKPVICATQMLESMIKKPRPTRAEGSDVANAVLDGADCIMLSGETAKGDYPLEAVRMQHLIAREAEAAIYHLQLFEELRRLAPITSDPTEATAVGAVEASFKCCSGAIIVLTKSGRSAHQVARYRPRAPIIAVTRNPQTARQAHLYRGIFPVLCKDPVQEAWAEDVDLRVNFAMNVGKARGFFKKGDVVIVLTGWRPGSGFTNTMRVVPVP
# Chain of Cytochrome P450 2C19 (Homo sapiens) (P33261 whole entry, looked up): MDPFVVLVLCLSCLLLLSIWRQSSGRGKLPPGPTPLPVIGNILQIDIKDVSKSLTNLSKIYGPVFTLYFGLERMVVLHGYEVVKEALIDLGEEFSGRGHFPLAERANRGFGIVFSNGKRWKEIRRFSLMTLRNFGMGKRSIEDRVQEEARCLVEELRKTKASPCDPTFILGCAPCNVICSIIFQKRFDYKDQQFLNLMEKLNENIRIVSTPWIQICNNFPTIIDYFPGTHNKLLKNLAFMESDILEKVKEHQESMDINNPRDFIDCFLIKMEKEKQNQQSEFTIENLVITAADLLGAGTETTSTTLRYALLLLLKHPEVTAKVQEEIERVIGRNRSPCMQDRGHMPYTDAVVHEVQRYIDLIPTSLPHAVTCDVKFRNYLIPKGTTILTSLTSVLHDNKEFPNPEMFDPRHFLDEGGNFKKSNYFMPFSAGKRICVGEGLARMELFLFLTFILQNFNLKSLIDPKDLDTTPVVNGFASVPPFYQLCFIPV
compound,measurement,setting,value
CCC[C@@H]1O[C@@H]2C[C@@H]3[C@@H]4CCC5=CC(=O)C=C[C@@]5(C)[C@H]4[C@H](O)C[C@@]3(C)[C@@]2(C(=O)CO)O1,"activity change, negative = inhibition",[1],8.13% [at 38 µM]
same,Potency,[2],inactive
same,"activity change, negative = inhibition",[3],9.04% [at 38 µM]
same,"activity, negative = inhibition",[4],6.66% [at 38 µM]
same,Potency,[5],inactive
same,Potency,[6],inactive
same,Potency,[7],inactive
same,Potency,[8],inactive
COc1cc2c3cc1Oc1cc(ccc1O)C[C@@H]1c4c(cc(OC)c(O)c4Oc4ccc(cc4)C[C@H]3[N+](C)(C)CC2)CC[N+]1(C)C,"activity change, negative = inhibition",[1],5.87%
same,Potency,[2],inactive
same,"activity change, negative = inhibition",[3],0.638%
same,"activity, negative = inhibition",[4],21.4%
same,Potency,[5],inactive
same,Potency,[6],inactive
same,Potency,[8],inactive
COc1cc2nc(N3CCN(C(=O)OCc4ccccc4)[C@H](C(=O)NC(C)(C)C)C3)nc(N)c2cc1OC,"activity change, negative = inhibition",[1],-7.79% [at 38 µM]
same,Potency,[2],inactive
same,"activity change, negative = inhibition",[3],3.46% [at 38 µM]
same,Potency,[9],> 46 µM
same,Potency,[10],> 46 µM
same,Potency,[5],inactive
same,Potency,[6],inactive
same,outcome,[11],inactive
same,Potency,[12],3.98 µM (active)
same,Potency,[13],inactive
same,Potency,[14],12.6 µM (active)
same,Potency,[15],inactive
same,outcome,[16],inactive
same,outcome,[17],inactive
same,outcome,[18],inactive
same,Potency,[19],inactive
CCCCCCCCCCCCCCCC(=O)NC[C@@H](COP(=O)([O-])OCC[N+](C)(C)C)OCC,"activity change, negative = inhibition",[1],-23.3% [at 38 µM]
same,Potency,[2],inactive
same,"activity change, negative = inhibition",[3],16.7% [at 38 µM] (active)
same,Potency,[9],> 46 µM
same,Potency,[10],> 46 µM
same,Potency,[5],inactive
same,Potency,[6],inactive
same,Potency,[20],inactive
same,Potency,[21],inactive
same,outcome,[22],inactive
same,Potency,[23],11.2 µM (active)
same,outcome,[16],inactive
same,outcome,[17],inactive
same,outcome,[18],inactive
same,Potency,[19],inactive
CC(=O)[C@@H]1CC[C@@H]2[C@@H]3CC=C4C[C@H](OS(=O)(=O)O)CC[C@@]4(C)[C@H]3CC[C@]21C,"activity change, negative = inhibition",[1],12.4% [at 38 µM]
same,Potency,[2],inactive
same,"activity change, negative = inhibition",[3],1.64% [at 38 µM]
same,Potency,[9],> 46 µM
same,Potency,[10],> 46 µM
same,Potency,[5],inactive
same,Potency,[6],inactive
same,outcome,[11],inactive
same,outcome,[22],inactive
same,Potency,[23],inactive
same,outcome,[16],inactive
same,outcome,[17],inactive
same,outcome,[18],inactive
same,Potency,[19],inactive
N=C(N)SCc1cccc2c(=O)cc(-c3ccccc3)oc12,"activity change, negative = inhibition",[1],28%
same,Potency,[2],0.126 µM (active)
same,"activity change, negative = inhibition",[3],-23%
same,Potency,[9],> 46 µM
same,Potency,[10],> 9.22 µM
same,Potency,[5],inactive
same,Potency,[6],inactive
same,Potency,[21],inactive
same,Potency,[7],2.51 µM (active)
